Rows were chosen to be rich in hits. Some 3.8% of all compounds tested hit in one or more screens of this group.
Nrf2 inh: inhibitors of Nrf2 signaling. actives 2.1% (n = 360,000). Potency, µM (top dose mostly 46 µM), for inactives: at the highest dose activity change, negative = inhibition, hits mostly inhibitors. A549 ARE-Fluc reporter, luciferase luminescence, 18-24 h; further: on the % scale 0 is the no-effect control and ±100 the full control effect; nearly all actives have a fitted effect of over 60% in size
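Reporter: ARE-Fluc in A549. Exposure: 18-24 h, 37 °C, 5% CO2, 5% FBS OPTI-MEM. Readouts: fluorescent cytotoxicity (CellTiter-Fluor), then luminescent Nrf2 signal after BugLite.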
Nrf2 activator: activates Nrf2 signaling; AID 624171; actives 0.31% (n = 410,000); Potency, µM (series often up to 46.1 µM), inactives show top-dose activation, actives largely listed as activators; AREc32 ARE-luciferase reporter (MCF7-derived line), luminescence, 24 h; further: % of control where 0% means no effect; nearly all actives have a fitted effect of over 65% in size
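Quantitative high-throughput format: AREc32 reporter cells, 1000 per well, received compound by pin transfer and were incubated 24 hr at 37 deg C, 5% CO2, before Steady-Glo luminescence detection.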
A549 tox: counter-screen for Nrf2 inhibitors: cytotoxicity in A549 cells; actives 0.16% (n = 390,000); Potency, µM (top dose mostly 46 µM), without a hit: at the highest dose activity change, negative = cytotoxicity, hits mostly inhibitors; A549 ARE-Fluc cells, CellTiter-Fluor viability, 18-24 h; AID 504648; further: on the % scale 0 is the no-effect control and ±100 the full control effect
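A549 ARE-Fluc cells in 5% FBS OPTI-MEM, 5000 cells/well, rested 2 h then exposed to compounds in concentration-response for 18-24 h at 37 °C. Viability by CellTiter-Fluor fluorescence (Ex 405/Em 525) after 30 min; luciferase luminescence (BugLite, 15 min, RT) read afterwards.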
mIDH1 inhibitor: inhibitors of human mutant IDH1 R132H; actives 0.093% (n = 390,000); AID 602179; IDH1-R132H enzyme, NADPH consumption, diaphorase/resazurin fluorescence; Potency, µM (doses to about 76.6 µM), for inactives: at the highest dose activity change, negative = inhibition, usual class: inhibitors; further: on the % scale 0 is the no-effect control and ±100 the full control effect; nearly all actives have a fitted effect of over 65% in size
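IDH1-R132H (0.5 ug/mL) preincubated 30 min with compound, then NADPH (0.016 mM) and alpha-KG (2 mM) added; 80 min at RT, pH 7.5. Remaining NADPH coupled via diaphorase/resazurin to fluorescence (540/590 nm); concentration-response curves normalized to no-enzyme control.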
ELG1 repair inh: blocks ELG1-dependent DNA repair in HEK293T cells. Potency, µM (doses to about 46.1 µM), without a hit: at the top dose activity change, negative = inhibition, actives largely listed as inhibitors. actives 2.3% (n = 330,000). HEK293T ELG1-luciferase reporter, luminescence, 16 h; DNA damage induced by 5-fluorouridine; further: on the % scale 0 is the no-effect control and ±100 the full control effect; nearly all actives have a fitted effect of over 55% in size
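DMSO vehicle served as the neutral condition. Each well held 2,000 cells given 5-fluorouridine plus compound; after 16 hr at 37 °C/5% CO2, ONE-Glo was added and luciferase measured 30 min later.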
ELG1 FLuc counter: luciferase inhibition in cell-free luciferin readout for ELG1 hits; shares compounds with ELG1 repair inh; cell-free firefly luciferase luminescence counter-screen, ViewLux; Potency, µM (highest dose often 46.1 µM), for inactives: at the top dose activity change, negative = inhibition, hits mostly inhibitors; actives 3% (n = 350); AID 624247; further: on the % scale 0 is the no-effect control and ±100 the full control effect
ELG1-Luc inh: confirmation of human ELG1-dependent DNA repair inhibitors. shares compounds with ELG1 repair inh. HEK293T ELG1-luciferase levels, luminescence; cells co-treated with 5-fluorouridine. Potency, µM (titrated, usually from 46.1 µM), for the others: at the highest dose activity change, negative = inhibition, usual class: inhibitors. actives 68% (n = 670). AID 624248; further: on the % scale 0 is the no-effect control and ±100 the full control effect; nearly all actives have a fitted effect of over 55% in size
Target sequence (Q96QE3 whole entry, looked up): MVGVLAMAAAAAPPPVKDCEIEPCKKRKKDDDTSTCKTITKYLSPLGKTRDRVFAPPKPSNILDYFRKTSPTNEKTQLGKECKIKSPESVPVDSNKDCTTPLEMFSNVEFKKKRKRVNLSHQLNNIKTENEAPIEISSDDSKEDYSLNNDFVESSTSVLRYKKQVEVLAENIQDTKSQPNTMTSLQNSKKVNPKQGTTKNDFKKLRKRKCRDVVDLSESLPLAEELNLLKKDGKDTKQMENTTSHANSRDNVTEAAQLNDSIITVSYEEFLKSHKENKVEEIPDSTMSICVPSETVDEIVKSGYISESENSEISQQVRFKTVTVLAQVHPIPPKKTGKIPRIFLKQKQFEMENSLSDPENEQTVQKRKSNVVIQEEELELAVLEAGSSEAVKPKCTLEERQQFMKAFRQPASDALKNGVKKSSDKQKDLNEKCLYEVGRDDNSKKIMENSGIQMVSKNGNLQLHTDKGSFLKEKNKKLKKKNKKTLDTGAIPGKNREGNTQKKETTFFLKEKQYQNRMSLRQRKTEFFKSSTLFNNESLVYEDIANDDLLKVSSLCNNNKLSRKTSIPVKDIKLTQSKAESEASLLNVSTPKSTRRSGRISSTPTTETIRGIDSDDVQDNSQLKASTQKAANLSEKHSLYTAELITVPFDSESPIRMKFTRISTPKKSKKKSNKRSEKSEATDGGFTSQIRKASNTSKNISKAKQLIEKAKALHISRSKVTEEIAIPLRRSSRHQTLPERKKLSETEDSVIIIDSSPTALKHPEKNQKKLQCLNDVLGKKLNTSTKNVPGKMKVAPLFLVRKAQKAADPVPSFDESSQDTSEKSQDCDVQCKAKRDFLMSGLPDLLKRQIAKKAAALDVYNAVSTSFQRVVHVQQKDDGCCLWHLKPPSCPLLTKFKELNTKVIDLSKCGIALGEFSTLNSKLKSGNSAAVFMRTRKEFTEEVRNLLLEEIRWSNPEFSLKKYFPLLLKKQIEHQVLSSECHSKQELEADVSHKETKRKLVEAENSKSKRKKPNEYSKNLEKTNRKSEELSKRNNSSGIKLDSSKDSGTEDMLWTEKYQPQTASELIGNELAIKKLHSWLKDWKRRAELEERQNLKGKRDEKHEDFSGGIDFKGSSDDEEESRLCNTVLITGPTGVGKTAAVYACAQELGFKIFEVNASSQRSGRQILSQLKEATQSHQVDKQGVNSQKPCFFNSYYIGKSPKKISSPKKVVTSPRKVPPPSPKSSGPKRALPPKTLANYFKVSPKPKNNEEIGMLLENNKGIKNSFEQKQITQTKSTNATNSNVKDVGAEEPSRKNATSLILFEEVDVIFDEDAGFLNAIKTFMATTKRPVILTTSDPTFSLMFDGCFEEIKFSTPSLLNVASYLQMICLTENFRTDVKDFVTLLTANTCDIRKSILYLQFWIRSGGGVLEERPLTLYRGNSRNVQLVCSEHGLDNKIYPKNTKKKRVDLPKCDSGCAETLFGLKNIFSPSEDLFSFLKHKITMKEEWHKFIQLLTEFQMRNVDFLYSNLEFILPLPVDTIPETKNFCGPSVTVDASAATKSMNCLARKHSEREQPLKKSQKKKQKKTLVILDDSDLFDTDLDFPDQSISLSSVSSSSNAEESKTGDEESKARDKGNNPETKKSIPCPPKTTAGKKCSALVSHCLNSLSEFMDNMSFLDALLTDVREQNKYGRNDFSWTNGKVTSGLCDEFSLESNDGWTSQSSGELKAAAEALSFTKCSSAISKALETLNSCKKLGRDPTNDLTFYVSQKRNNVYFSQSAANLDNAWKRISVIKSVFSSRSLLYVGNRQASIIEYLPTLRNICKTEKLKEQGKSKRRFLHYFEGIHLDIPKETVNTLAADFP
ELG1-Luc MMS: confirmation of human ELG1 repair inhibitors, MMS stimulated. shares compounds with ELG1 repair inh. HEK293T luciferase-tagged ELG1 level, MMS stimulated. Potency, µM (titrated, usually from 46.1 µM), for inactives: at the top dose activity change, negative = inhibition, actives largely listed as inhibitors. actives 53% (n = 670); further: on the % scale 0 is the no-effect control and ±100 the full control effect; nearly all actives have a fitted effect of over 60% in size
ELG1 5-FU: confirmation of ELG1 repair inhibitors: viability with 5FU; cell viability with 5-FU, ELG1-dependent repair; Potency, µM (top dose mostly 46.1 µM), inactives show at the top dose activity change, negative = viability loss, most hits filed as cytotoxic; 670 tested, under 10 active; shares compounds with ELG1 repair inh; AID 624250;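 further: ELG1-luc HEK293T cells cotreated with 5-fluorouridine at 10 µM final; viability measured 16 h after compound addition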
ELG1 MMS viab: confirmation of ELG1 repair inhibitors: viability with MMS | shares compounds with ELG1 repair inh | Cell viability with MMS, ELG1-dependent DNA repair | Potency, µM (titrated, usually from 46.1 µM), inactives show top-dose activity change, negative = viability loss, most hits filed as cytotoxic | actives 33% (n = 670) | AID 624251;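 further: ELG1-luc HEK293T cells co-treated with 10 µM MMS; viability read 16 h after compound addition; on the % scale 0 is the no-effect control and ±100 the full control effect; nearly all actives have a fitted effect of over 60% in size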
ELG1 unstim viab: unstimulated viability counter-screen for ELG1 repair hits; shares compounds with ELG1 repair inh; actives 8% (n = 900); Potency, µM (doses to about 45.9 µM), without a hit: at the top dose activity change, negative = loss of viability, hits mostly cytotoxic; cell viability counter-screen, unstimulated, luminescence;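 further: compound exposure lasted 16 hours before reading; on the % scale 0 is the no-effect control and ±100 the full control effect; nearly all actives have a fitted effect of over 55% in size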
FLuc biochem: firefly luciferase inhibition counter-screen | shares compounds with ELG1 repair inh | purified firefly luciferase, luminescence counter-screen | Potency, µM (highest dose often 57.5 µM), inactives show top-dose activity, negative = inhibition, usual class: inhibitors | actives 10% (n = 350) | AID 624253; further: on the % scale 0 is the no-effect control and ±100 the full control effect
The depositor's hits bear a star; ? = inconclusive; . = not tested or not shown; [ ] = another dose, or the depositor's remark. The call rests on the fitted dose curve; in most records, active means well fitted curve in the direction sought with a large enough effect; inconclusive means small, poorly fitted or top-dose-only effect, or another doubt; inactive means no such curve, though single readings can be large; an effect the other way counts as inactive or inconclusive. Potency means the concentration at half of the fitted maximal effect.

SMILES	Nrf2 inh	Nrf2 activator	A549 tox	mIDH1 inhibitor	ELG1 repair inh	ELG1-Luc inh	ELG1-Luc MMS	ELG1 5-FU	ELG1 MMS viab	ELG1 unstim viab	others
Cc1cc(C2=NNC(=NC3CCCCC3)SC2)c(C)n1-c1c(C)n(C)n(-c2ccccc2)c1=O	-9%	1%	16%	1%	?	.	.	.	.	.
COc1ccc(C2N=C(Nc3nc4ccccc4o3)NC3=C2C(=O)CC(C)(C)C3)cc1 (stereo not drawn)	6%	.	2%	.	.	.	.	.	.	.
COc1ccc(C(=O)OCc2c(-c3ccccc3)ncc3ccccc23)cc1	-19%	5%	-1%	-2%	?	.	.	.	.	.
O=C(NOCc1ccccc1)c1ccccc1	?	-2%	-1%	11%	?	.	.	.	.	-12%
COc1ccc2cc3c(N)nn(C(=O)c4ccc(F)cc4)c3nc2c1	5.8µM*	0%	-26%	0%	4.1µM*	2.5µM*	4.4µM*	8%	5%	-4%
COc1ccc(-n2nc(C(=O)NCC(=O)NC(C)C)c3ccccc3c2=O)cc1	-6%	-1%	-3%	4%	-1%	.	.	.	.	.
COc1ccc(N2CCN(C(=O)c3ccc4c(=O)n(CCc5ccc(OC)c(OC)c5)c(=O)[nH]c4c3)CC2)cc1	?	0%	?	1%	1.8µM*	16µM*	13µM*	7%	?	?
CCN(CC)C(=O)[C@H]1CC(CC(=O)NCCN2CCOCC2)C(=O)N2CCc3c([nH]c4ccc(OC)cc34)[C@]12C (stereo partly drawn)	3%	0%	4%	-11%	?	.	.	.	.	.
COc1ccc(-c2cc(C(F)(F)F)n3nc(C(=O)Nc4ccc(Cl)cc4C(F)(F)F)cc3n2)cc1OC	6%	-1%	-3%	-5%	.	.	.	.	.	.
COc1ccc(NC(=O)CN2CCN(C3c4ccccc4-c4ccccc43)CC2)c(OC)c1	.	-1%	-1%	5%	3.7µM*	4µM*	8.9µM*	?	?	-12%
O=C(NC1CCCC1)c1cc(-c2cccs2)on1	?	29%	2%[1.84 µM]	2%	?	.	.	.	.	-12%
O=C(Nc1ccc(N2CCN(C(=O)c3ccco3)CC2)c(Cl)c1)c1cccs1	.	4%	-9%	1%	4.1µM*	4µM*	13µM*	?	28µM*	25µM*
Cc1ccc(Cn2ccc(NC(=O)c3nn(C)cc3[N+](=O)[O-])n2)cc1	14%	8%	-4%	6%	?	?	?	-1%	0%	-7%
O=C(N[C@H]1/C=C\[C@@H](O)CCCC1)OCc1ccccc1	?	-1%	-3%	5%	?	.	.	.	.	5%
COc1cc(C(=O)OCCCc2cc3ccccc3c(=O)o2)cc(OC)c1OC	-8%	-1%	1%	4%	?	.	.	.	.	.
CNc1cncc(-c2ccoc2)n1	.	9%	.	.	.	.	.	.	.	.
CN(c1ncnc(N)c1[N+](=O)[O-])C1CCCCC1	?	-2%	1%	7%	1.8µM*	3.1µM*	13µM*	-8%	-5%	?
O=C(c1cc2ccccc2[nH]1)c1cc2cc(O)ccc2[nH]1	.	.	.	.	.	.	.	.	.	-1%
CC1=C(C(=O)Nc2ccc(C)cc2C)C(c2cccs2)n2nc(SCc3cccc(C)c3)nc2N1 (stereo not drawn)	?	-1%	-5%	-3%	.	.	.	.	.	.
C[C@H](CO)N1C[C@H](C)[C@H](CN(C)S(=O)(=O)c2cn(C)cn2)Oc2ccc(NC(=O)Nc3ccc(C(F)(F)F)cc3)cc2CC1=O	?	6%	-10%	4%	?	.	.	.	.	.
COc1cc(C)c(CN2CCN(CC(=O)Nc3ccccc3C(=O)NC3CC3)CC2)cc1OC	-5%	-1%	0%	-16%	3.7µM*	4µM*	28µM*	?	-18%	3%
COc1ccc2ncn(-c3ccccc3)c2c1	-5%	-1%	-5%	0%	2.3µM*	?	?	9%	?	7%
CC(=O)OCC1=C[C@H]2[C@@H]3C(C)(C)[C@]3(OC(C)=O)C[C@@H](C)[C@]2(O)[C@@H]2C=C(C)C(=O)[C@@]2(O)C1	.	.	.	.	.	.	.	.	.	?
O=c1c(-c2ccc(F)cc2)coc2c3c(ccc12)OCCO3	?	0%	-4%	-2%	?	.	.	.	.	?	ELG1 FLuc counter=123%;FLuc biochem=?
COc1ccc(OC)c(NC(=O)c2ccc3c(=O)n(CCc4ccccc4)c(=S)[nH]c3c2)c1	-19%	0%	-13%	-1%	1.5µM*	?	0.56µM*	-11%	0.63µM*	?
O=C(Nc1ccc(F)cc1)c1ccc2c(=O)n(CC3CCCO3)c(=S)[nH]c2c1 (stereo not drawn)	?	-1%	-7%	7%	4.1µM*	5.6µM*	22µM*	?	?	-20%
CC(/C=N/n1c(-c2ccncc2)n[nH]c1=S)=C\c1ccco1	16%	7.1µM*	21%	2%	2.6µM*	13µM*	6.3µM*	-2%	-23%	-2%
O=C(CSc1nnc(-c2ccc(O)cc2)o1)Nc1ccccc1Br	?	2%	2%	-6%	?	.	.	.	.	-2%
CCCCn1c(CN2CCN(c3cccc(Cl)c3)CC2)nc2c1c(=O)[nH]c(=O)n2C	?	3%	-24%	0%	?	.	.	.	.	.

Screens deposited in PubChem BioAssay by National Center for Advancing Translational Sciences (NCATS).
